Source: the supplement of paper PMC10105736
Values without a mark were called inactive.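 The calls were made as follows: active = MAPPIT score above the 99th percentile of random reference set scores in the same batch; inactive = at or below it.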

How the values were obtained:
Experiment in all cases: MAPPIT interaction score (arbitrary units); higher = stronger binary interaction signal, active = hit call of the paper
mei-P22 = details: MAPPIT configuration: N-N; pair source set: screen_2
mira = details: MAPPIT configuration: N-C; pair source set: Lit-BM-16
nos = details: pair source set: Lit-BM-16
mal = details: MAPPIT configuration: N-N; pair source set: Lit-BS-16
otp = details: MAPPIT configuration: N-N; pair source set: screen_2
lwr = details: MAPPIT configuration: N-N; pair source set: Finley_Y2H
mnb = details: MAPPIT configuration: N-N; pair source set: Finley_Y2H
mod(mdg4) = details: pair source set: Lit-BM-16
su(Hw) = details: MAPPIT configuration: N-C; pair source set: Lit-BM-16
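Also: HEK293T cells with Epo stimulation, STAT-responsive firefly luciferase reporter, fold induction versus unstimulated cells divided by the larger fold induction of two negative controls lacking either bait or prey.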

B1: mei-P22 (protein)
chain: MDRTTVVPSPASTYCSFMGGSQHSPLRRSQRLIDKENRDLQKIPPKSLSPQLFGNTEDDYSELLLQQGKVVHLKPAAKLVPVRSSDNLVHLGSRDKVVPLKTSNRIVHLKPPYKIIHLKSLDEVEKTVKKKNNIQKEVHQRNSQRRSIQCTPKKRGRKPKQPAKKLQSRISTDQLGSTPSPSKLPAKYPAHFVHQLPPAEDSSCATRRRSLSAPAMQLSDLSLTPDEIQTPERRGEIVNKSPSDLDSDVSLNFSLSDSIGEIFGTKDISSILTMQRPRQYILLEEHLPTLATMLNVDLERLRCVLDITQGLSHEQILRFPIKHEEDELEVP
mei-P22
  MAPPIT interaction score: 4.86 (active)

B2: brat (protein)
chain: MASSPTPSLDSMRGGANSIESYEHAGYLSDSPLTLSGSSPPASDSAICSDEYTGGSSVKSRSEVTVINGHHPISASVSSSSSASSSSCSSSSSSSSSSSSSSSSTSGLSGCGSTSSSVISANNVASSNGPGVIGSNLQSSNNGGNSGISSLVVGAGKGSNSSSNSSSSNTSANGSPPRCTACKSKCSDAVAKCFECQSYLCANCVTAHEFMHCFNGHNVCLIKGFEASTTGTPLSVGSPSNNPASNEFKYASSLTMMLQQQQQLDSQQQQQQQQLLPAQPMSQLSKIVLAAAAQANSQEQQREDSIYGSLHPQQQQQQQQQQQRQLFCPRHKQELLKFSCRTCCILVCKECIVLEHSTGLHELENVQSPGMTTSTGSTANESALQTLLADMRGKIGEIVGIAGNSDQNLTKVKLQYQKAHNELNETHQFFASMLDERKTELLKELETLYTAKVNSNNSWQQRSRDLIDKGLATCEAVERSPAPPSSLLTEALLLRKSLEQQLQTGIQEMQLPFEIEFMSNYQSIQAGVRNTFGYIRANSSDGGPTGMSLTSNGHGKQPPIARPTQSASNSSASSAGSGHHGHHQQSHHHGHHNHHQTAHHQQLQAQSSLHGLGLGLSGASLLDSSSSAGGAVGAFSNGGLLLGGRDRNALAVEQHFGELMPKRGGGGYTGSNGSATSAVAHYNPYEKWSNGGSDNLFSSVTSGVSGSSAVADAFASLSAVGGSVVSGAGAGGSTVSSESLLDLTNKLLSATIYPPKSQIKRQKMIYHCKFGEFGVMEGQFTEPSGVAVNAQNDIIVADTNNHRIQIFDKEGRFKFQFGECGKRDSQLLYPNRVAVVRNSGDIIVTERSPTHQIQIYNQYGQFVRKFGATILQHPRGVTVDNKGRIIVVECKVMRVIIFDQNGNVLHKFGCSKHLEFPNGVVVNDKQEIFISDNRAHCVKVFNYEGQYLRQIGGEGITNYPIGVGINSNGEILIADNHNNFNLTIFTQDGQLISALESKVKHAQCFDVALMDDGSVVLASKDYRLYIYRYVQLAPVGM
mira
  MAPPIT interaction score: 1.62
nos; MAPPIT configuration: N-C
  MAPPIT interaction score: 0.0947
nos; MAPPIT configuration: N-N
  MAPPIT interaction score: 0.243

B3: cN-IIIB (protein)
chain: MGFDEKREPTGGRLRLQDIPALTQDHCRMRDPAEVERIINEFVIGGPERMQIVSDFDYTITKQRTEDGGAVPSSFGIFNACQSLPENFKAETDKLYHKYRPIEIDPHMPIAEKVQYMIEWWTKSGELTSGFPFDQSEIDQIASKYTHALRDRTHEFFADLQRLGIPTLVFSAGLGNSVVSVLRQANVLHPNVKVVSNFLQFRDGLLDGFQQPMIHTFNKNETVLNETSEYYDLVHTRDHIIVMGDSIGDADMASGVPASSHIMKIGFLFDHVEANMKKYMDTFDIVLVDDQTMDVPRTLLSLIEKQHKLNLEAPKQSSL
mal
  MAPPIT interaction score: 1.36
otp
  MAPPIT interaction score: -0.311

B4: CG12259 (protein)
chain: MAHYKGAASEAGRAAQLMKKREIQQQEIEFRKKKIEEELKLDKIENKFATHYDAVEQQLKSSTIGLVTLDEMKAKQEDIVREREKKLAQKKDEKDREKQRALEAIQAEKNKQKRQIQALSFNLDDDEEEEEEDDEDHDKKQLKIKQEDQPKPKWTEIKEDILPIKKKKICKNPDVDTSFLPDREREEQENRLREQLRQEWVMQQAELKDEDISITFSYWDGSGHRRNVLMKKGNSIYQFLQKCLELLRKEFIELKTVMADQLMYVKEDLILPHHYSFYDFIVTKARGKSGPLFQFDVHDDVRMISDASVEKEESHAGKVLLRSWYERNKHIFPASRWEPYDPTKSYDKYTIKDKDKSKK
lwr
  MAPPIT interaction score: 0.18

B5: CG6153 (protein)
chain: MPHGHSHDHGGCSHEASDVDHALEMGIEYSLYTKIDLDNVECLNEETDGQGKSVFKPYEKRQDLSKYVESDADEELLFNIPFTGNIKLKGIIISGANDDSHPNMVKIFKNRPRMTFDDARAKPDQEFQLTRDARGEIEYSPKVVTFSSVHHLSLYFPSNFGEDITRIYYIGLRGEFTEAHYHGVTICNYESRANAADHKEKAFDGVGRAIQ
mnb
  MAPPIT interaction score: 1.74

B6: Cp190 (protein)
chain: MGEVKSVKVDNWGVFFLQKLQNFFNKTDYCDLTLQFRDNSQLKVHRLVLSACTDYFNVLEQTCEIVDDALIMPNEFQADVVVPIVNFMYTGTLEFELKMYGKLLRTAKEMNMTVLLKLLEAHRRTMENVNRQQRPPSPKGIRRRTVGQPSSGLPQQRVLGPSPQSRNVATPIAQRANTQRGSTGNTMSRTSGGSNRSPYGDSSNVKQEPTSPFEQLRKGYNNNKRPAQTSLLSPPSKKPSLEEVKEFAEQQRMRKQIAAEYGDNDPEYDGGMLYDDVHAGDDDDDDMPPQPSTSKQQSPQGTQTQLEHGSTTIILKQDSPSQTPTIIVKDSSNAKLNHTKIIAEVLRQYPHIVKGHKNIKLKIMPNTPAAPTEKSAPATVKPPANQSSATTSPHKKLHVSFKADKSTPLITAQQKAASSQQKSGTSQTTGNQGTGANPPANTAAAQKRRIDSKTMHALIAQGAENTTGPWLCLRCGVNGRPISIPSYRGFRRHLINTHKETIDPALCEHCGWRSVNNRELHFHMYMEHQTKSLLYTFAECALCNQSYRTKGELEAHINEVHTDDNKQQCIYCNKVFEQELQLYRHMKSYHKEQALEDGIIDETDEEFLGSQDEEEEAEGDEEQEPEQTGKVRILSDISLPATSAITVQQAQQEQLQEEDVEQVQQEVKFVGADGNEVELTDEQRKEILSQLNQQQAGATAGGVVMVLSEPEAEHVKQETDEKSLAGTEEEYDDSQIYSELGAADSVESAKKNIADESKESIDNLEWAENLIAESEEQSNKEPKSDKPRDDISEKLKELTGDWTEDENDDDVDDKPATAELASELANKDPEPTVHEEEDDIDLALQSLHKGPEEATEEKASEESVTSADDAVDAVPNINSQPEKMDVDSEAADEKASKAEVQIKKEAELENDQEEFIKEDSPIPHSDSVAELREAVTASEGEDDVHLEADNIRKELLDELIAEAEKPDQEKDIVQSEENATTEALDRSVTDEDDLVPPTQVSTEQMEIDEPAAEKAAENNEDTRTADEKEAVEDKPNQTQDVTTAEKPTLESAKAGDEATSGEAASVDKVKSLISEWGDDDEDEDENGVSAAAKEEL
mod(mdg4); MAPPIT configuration: N-C
  MAPPIT interaction score: 2.63
mod(mdg4); MAPPIT configuration: N-N
  MAPPIT interaction score: -0.119
su(Hw)
  MAPPIT interaction score: -0.381
